An excerpt weighted towards active compounds, which were near 19% of everything screened.
TDP1 cell noCPT: qHTS for Inhibitors of human tyrosyl-DNA phosphodiesterase 1 (TDP1): qHTS in cells in absence of CPT | DT40 Tdp1-/- hTDP1 cells, no CPT, ATP luminescence, 48 h | Potency, µM (highest dose often 46.2 µM), for inactives: top-dose activity change, negative = growth inhibition, hits mostly inhibitors | 420,000 tested, 15% active | AID 686978, 2013; also: potency is read from the fitted curve at half-maximal effect; nearly all actives have a fitted effect of over 55% in size
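Readout: luminescence from CellTiter-Glo after 30 min in the dark at RT. Cells: DT40 Tdp1-/- with stable hTDP1, 400/well. Exposure: compounds alone, ≥48 hr, 37 °C.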
DT40 TDP1 CPT: DT40-hTDP1 cell growth loss with CPT. chicken DT40 Tdp1-/-;hTDP1 cells + 20 nM CPT, ATP luminescence, 48 h. Potency, µM (highest dose often 46.2 µM), without a hit: at the top dose activity change, negative = growth inhibition, most hits filed as inhibitors. 420,000 tested, 12% active. AID 686979; also: potency is read from the fitted curve at half-maximal effect; nearly all actives have a fitted effect of over 55% in size
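Chicken DT40 Tdp1-/- cells stably complemented with human TDP1 were seeded at 400 cells/well in medium containing 20 nM camptothecin, exposed to pin-transferred compounds, and grown at 37 °C for at least 48 hr. Viability was read as ATP luminescence.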
IL-1B inflam inh: blocks inflammasome-driven IL-1 beta release. THP-1 LPS/ATP IL-1B secretion, AlphaLISA, 16 h; stronger effect = lower value. activity change, % at 57.5 µM. 360,000 tested, 4.7% active. AID 743279; in the data active = activity change below about -50%; inconclusive = mostly about -30% to -49%
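THP-1 cells pretreated 1 hr with compounds (up to 57.5 uM final), then stimulated with LPS (250 ng/mL final) plus ATP (1.25 mM final); secreted IL-1B measured by AlphaLISA after 16 hr, decreased signal indicating inhibition.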
HT1080 IDH1KD tx: HT-1080 IDH1 knockdown cell toxicity (counter line). HT-1080 IDH1 knockdown viability, ATP luminescence, 48 h. Potency, µM (top dose mostly 46.1 µM), for the others: at the top dose activity, negative = toxicity, actives largely listed as cytotoxic. 360,000 tested, 2% active;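 also: potency is read from the fitted curve at half-maximal effect; 0% = DMSO wells and -100% = cell-free medium wells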
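In this qHTS, HT-1080 cells depleted of IDH1 are exposed for 48 h at 37 °C to compound titrations. Toxicity is scored from CellTiter-Glo luminescence, with DMSO as full viability and medium alone as none.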
HT1080-NT tox: kills 2HG-producing HT-1080-NT fibrosarcoma cells. HT-1080-NT fibrosarcoma viability, CellTiter-Glo ATP luminescence, 48 h. Potency, µM (titrated, usually from 46.1 µM), without a hit: top-dose activity, negative = less viability, most hits filed as cytotoxic. 360,000 tested, 1.6% active;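 also: NT is the 2HG producing partner of a matched IDH1 knockdown line; potency is read from the fitted curve at half-maximal effect; 0% = DMSO-treated cells and -100% = media-only wells without cells; nearly all actives have a fitted effect of over 55% in size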
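Compounds were tested in concentration-response format on HT-1080-NT cells for 48 hours at 37 degrees C. Cell viability came from CellTiter-Glo luminescence; curves were classified by r2, response magnitude and activity.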
* marks the source's active call; other numbers are inactive results; ? = inconclusive; / = not tested or not shown; [ ] = remark or other dose. Unless noted, calls follow the shape of the dose curve; as a rule, active = well fitted curve in the direction sought with a large enough effect; inconclusive = small, poorly fitted or top-dose-only effect, or another doubt; inactive = no such curve, though single readings can be large; an effect the other way counts as inactive or inconclusive. Unless noted, % is scaled to controls: 0 for no effect and ±100 for the full control effect.

SMILES	TDP1 cell noCPT	DT40 TDP1 CPT	IL-1B inflam inh	HT1080 IDH1KD tx	HT1080-NT tox
CCCOC(=O)c1[nH]c2c(c1C)C(=O)CC(c1ccc(OC)c(OC)c1)C2 (configuration not stated)	-20.3%	?	15.8	-1.1%	-4.7%
O=C(Nc1cccc(Oc2ccccc2)c1)C1Cc2c(-c3ccc4c(c3)OCO4)ccnc2O1 (configuration not stated)	?	?	-4.5	?	?
Cc1ccc(COC(=O)c2[nH]c3c(c2C)C(=O)CC(c2ccc(Cl)cc2)C3)cc1 (configuration not stated)	9.2µM*	11.6µM*	/	/	/
CC(=O)N1CCC2(CC1)CCN(c1ccc(-c3ccccc3)cc1)CC2	8.2µM*	10.3µM*	/	/	/
OCCC1CN(Cc2cccc3nonc23)CCN1Cc1ccsc1 (configuration not stated)	-15.3%	-10.5%	10.8	0.8%	0.3%
Cc1ccc(S(=O)(=O)N2C[C@H]3C(=O)C[C@@H](c4cccc(C)c4)N(S(=O)(=O)c4ccc(C)cc4)[C@H]3C[C@H]2c2ccccc2)cc1	-21.0%	-20.9%	19.0	16.4%	26.7%
Cc1cc(=O)oc2c(C)c(OCC(=O)NCCCN3CCOCC3)ccc12	4.5%	5.0%	7.8	0.2%	16.9%
COc1ccc(NC(=O)c2cc(-c3ccccc3OC)on2)cc1	2.82µM*	2.82µM*	23.0	6.31µM*	4.47µM*
CCOC(=O)C1CCCN(C(=O)c2ccc3nc(-c4ccccc4)c(-c4ccccc4)nc3c2)C1 (configuration not stated)	20.6µM*	?	-8.9	-1.6%	6.2%
CC(C)N1C(=O)CCC1C(=O)NCc1ccc(F)cc1Cl (configuration not stated)	11.2%	-2.8%	-2.1	2.9%	22.3%
CCOc1ccc(/C=N/NC(=O)CN2CCCCC2)cc1OCC	12.4%	-4.3%	1.7	7.1%	-2.4%
CN(Cc1ccccc1)C(=O)[C@@H]1CCCN1C(=O)[C@@H]1CCCN1C(=O)c1cccc2ccccc12	18.4µM*	?	12.0	6.1%	13.2%
Cc1ccc(NC(=O)c2ccc(Cl)cc2[N+](=O)[O-])nc1	3.26µM*	3.26µM*	36.7	4.61µM*	5.8µM*
COc1cccc(-c2nc(NCc3ccccc3)c3ccccc3n2)c1	16.4µM*	?	/	/	/
CCOc1cc(/C=C\c2[nH]c(=O)[nH]c(=O)c2[N+](=O)[O-])ccc1OC(C)CC (configuration not stated)	-5.6%	-19.1%	-92.4*	?	10µM*
Nc1nonc1-n1nnc(C(=O)N/N=C/c2cccnc2)c1CSc1ccccc1	-2.9%	2.7%	-3.9	0.6%	-4.8%
COc1ccc(NC(=O)N2CC[C@@]3(CCCN(C(C)=O)C3)C2)cc1	2.7%	?	/	/	/
Cc1ccccc1OCC(=O)N(Cc1nc(-c2ccccc2)no1)C(C)C	?	?	?	-4.9%[9.24 µM]	?
Cc1ccc([N+](=O)[O-])cc1NC(=O)CCSc1ccc(Cl)cc1	-32.7%	-15.5%	0.0	-16.9%	2.1%
COc1ccc(OC)c(S(=O)(=O)Nc2ccc(C(C)=O)cc2)c1	17.8µM*	11.2µM*	14.0	?	-1.2%
Cc1ccc(C)c(N2CCN(C(=O)c3ccc(CS(=O)Cc4cccc(Cl)c4)o3)CC2)c1 (configuration not stated)	-14.0%	?	-74.7*	-17.4%	-23.0%
COc1ccc([N+](=O)[O-])cc1Nc1c2ccccc2nc2ccccc12	2.59µM*	2.59µM*	-28.9	5.17µM*	5.17µM*
Cc1ccc(OCC(=O)NC(=S)Nc2ccc(Br)cn2)cc1	-8.1%	7.6%	34.9	10.7%	-0.7%
COc1cccc(-c2nc3cc(SC)ccc3cc2CN(C(=O)c2csc(C)n2)C2CC2)c1	?	-14.5%[9.04 µM]	/	/	/
Cc1ccc(C)c(OCCC(=O)OC(C)C(=O)Nc2c(C)n(C)n(-c3ccccc3)c2=O)c1 (configuration not stated)	-6.4%	-6.1%	15.7	-0.2%	0.1%
SMILES	TDP1 cell noCPT	DT40 TDP1 CPT	IL-1B inflam inh	HT1080 IDH1KD tx	HT1080-NT tox
CC(C)NC(=O)C1(C)CCN1Cc1ccc(-c2ccccc2)cc1 (configuration not stated)	8.2µM*	11.6µM*	-8.1	?	?
CCOC(=O)C1=CCC(c2ccccc2)N(S(=O)(=O)c2ccccc2[N+](=O)[O-])C1 (configuration not stated)	?	?	-23.7	0.4%	-0.8%
COc1ccccc1Nc1c2c(nc3ccc(N)cc13)CCCC2	20.6µM*	16.4µM*	-12.0	-0.8%	2.0%
Cc1ccccc1OCC(=O)NNC(=O)c1cc(S(=O)(=O)N2CCOCC2)ccc1N1CCCC1	-11.7%	-12.5%	-24.1	1.3%	0.6%
N#CC1=C(Nc2ccccc2Cl)SC(c2ccccc2O)NC1=O (configuration not stated)	?	20.6µM*	-1.2	0.6%	5.2%
CC(C)C[C@H](NC(=O)N1CC(=O)Nc2ccccc21)C(=O)N[C@H](C(=O)O)c1ccccc1	6.2%	31.8%	-2.7	9.0%	5.1%
CC(Nc1nc(-c2ccc(F)cc2)cs1)c1nc2cc(Cl)c(N3CCCCC3)cc2n1CCCO (configuration not stated)	5.8µM*	7.31µM*	-6.7	?	2.4%
CCc1nc2c(OCC=C(C)C)cccn2c1N(C)C(=O)c1ccccc1F	0.82µM*	0.731µM*	-69.4*	?	?
Cc1ccc2nc(Nc3ccc(C)c(F)c3)c3nncn3c2c1	14.6µM*	18.4µM*	/	/	/
Cn1cnnc1SCC(=O)NNC(=O)COc1ccc(Cl)cc1	1.7%	2.7%	-3.7	11.6%	7.8%
COc1ccc(OC)c(Nc2c3c(nc4ccccc24)CCC3)c1	0.581µM*	0.731µM*	-74.8*	0.581µM*	0.651µM*
COC(=O)c1ccc(Cn2nc(-c3ccc(C)c(C)c3)ccc2=O)cc1	?	?	8.2	-4.7%	0.5%
COc1ccc(NC(=O)CSc2nc3c(sc4ccccc43)c(=O)n2CCCN2CCCC2)cc1	?	20.6µM*	-19.0	?	?
CN(c1ccc(C(=O)Nc2ccc(Cl)cn2)cc1)S(=O)(=O)c1ccccc1	20.6µM*	?	-8.7	-20.2%	?
O=C(Cn1cncn1)c1ccccc1	3.3%	-1.5%	-25.5	9.7%	16.6%
COc1ccc(C(=O)c2sc(NC(C)C)nc2N)cc1OC	23.1µM*	?	-109.0*	-4.3%[9.24 µM]	?

Source: PubChem BioAssay (National Center for Advancing Translational Sciences (NCATS))
